# Assay results reported in the supplement of paper PMC10849652.
# The full data set covers some 7,900 targets. This sample favours those with a hit. About 0.6% of all pairs of compound and target were hits. Unmarked numbers belong to inactive results.
# What was measured:
# Experiment in all cases: log2 fold change, soluble protein after heating vs DMSO (PISA); higher = thermal stabilisation; K562 cells, 10 uM, 30 min; active = over 0.2 and 3.5 SD of the protein, either way, in both replicates (recomputed)
# [1] = compound: CS(=O)(=O)c1ccc(-c2cnc(N)c(C(=O)Nc3ccccc3)n2)cc1
# How it was run: (§1)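 K562 cells at 2×10^6 cells/mL were exposed to 10 μM compound for 30 min, then aliquots were heated for 3 min across 48°C-58°C, pooled, and extracted in PBS containing 0.5% NP-40 at 4°C. The supernatant after 21,000xg for 90 min was taken as soluble protein and measured by TMTpro 16plex LC-MS/MS with channel sums equalised. Thermal stability is reported relative to control samples, with values from duplicates. Fold changes are given on a log2 scale.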
# crizotinib = compound: C[C@@H](Oc1cc(-c2cnn(C3CCNCC3)c2)cnc1N)c1c(Cl)ccc(F)c1Cl [crizotinib]
# How it was run: as §1
# [2] = compound: C[C@@H]1COCCN1C2=NC(=NC(=C2)C3(CC3)S(=O)(=O)C)C4=C5C=CNC5=CC=C4
# How it was run: as §1
# [3] = compound: C[C@H](C1=CC=C(C=C1)C(=O)NC2=C3C=CNC3=NC=C2)N
# How it was run: as §1
# duvelisib = compound: C[C@H](Nc1ncnc2nc[nH]c12)c1cc2cccc(Cl)c2c(=O)n1-c1ccccc1 [duvelisib]
# How it was run: as §1
# tozasertib = compound: Cc1cc(Nc2cc(N3CCN(C)CC3)nc(Sc3ccc(NC(=O)C4CC4)cc3)n2)n[nH]1 [tozasertib]
# How it was run: as §1
# [4] = compound: Cc1cc(SCc2sc(-c3ccc(C(F)(F)F)cc3)nc2C)ccc1OCC(=O)O
# How it was run: as §1
# doramapimod = compound: Cc1ccc(-n2nc(C(C)(C)C)cc2NC(=O)Nc2ccc(OCCN3CCOCC3)c3ccccc23)cc1 [doramapimod]
# How it was run: as §1
# ispinesib = compound: Cc1ccc(C(=O)N(CCCN)[C@@H](c2nc3cc(Cl)ccc3c(=O)n2Cc2ccccc2)C(C)C)cc1 [ispinesib]
# How it was run: as §1
# bafetinib = compound: Cc1ccc(NC(=O)c2ccc(CN3CC[C@H](N(C)C)C3)c(C(F)(F)F)c2)cc1Nc1nccc(-c2cncnc2)n1 [bafetinib]
# How it was run: as §1
# nilotinib = compound: Cc1cn(-c2cc(NC(=O)c3ccc(C)c(Nc4nccc(-c5cccnc5)n4)c3)cc(C(F)(F)F)c2)cn1 [nilotinib]
# How it was run: as §1
# [5] = compound: Cc1nc(Nc2n[nH]c3c2CN(C(=O)N[C@H](CN(C)C)c2ccccc2)C3(C)C)c2sccc2n1
# How it was run: as §1
# dasatinib = compound: Cc1nc(Nc2ncc(C(=O)Nc3c(C)cccc3Cl)s2)cc(N2CCN(CCO)CC2)n1 [dasatinib]
# How it was run: as §1
# [6] = compound: Cc1ncc(-c2ccnc(Nc3ccc(S(C)(=O)=O)cc3)n2)n1C(C)C
# How it was run: as §1
# [7] = compound: Cn1cc(-c2ccc3c(c2)CCN3C(=O)Cc2cccc(C(F)(F)F)c2)c2c(N)ncnc21
# How it was run: as §1
# [8] = compound: Cn1cc(-c2ccc3nnc(C(F)(F)c4ccc5ncccc5c4)n3n2)cn1
# How it was run: as §1
# tipifarnib = compound: Cn1cncc1[C@@](N)(c1ccc(Cl)cc1)c1ccc2c(c1)c(-c1cccc(Cl)c1)cc(=O)n2C [tipifarnib]
# How it was run: as §1
# mubritinib = compound: FC(F)(F)c1ccc(/C=C/c2nc(COc3ccc(CCCCn4ccnn4)cc3)co2)cc1 [mubritinib]
# How it was run: as §1
# gandotinib = compound: Cc1cc(Nc2cc(CN3CCOCC3)c3nc(C)c(Cc4ccc(Cl)cc4F)n3n2)n[nH]1 [gandotinib]
# How it was run: as §1
# [9] = compound: Cc1cccc(CC(=O)N2CCc3c2ccc(-c2cn(C)c4ncnc(N)c24)c3F)n1
# How it was run: as §1
# Chain of UniProt P28290 (P28290 whole entry, looked up): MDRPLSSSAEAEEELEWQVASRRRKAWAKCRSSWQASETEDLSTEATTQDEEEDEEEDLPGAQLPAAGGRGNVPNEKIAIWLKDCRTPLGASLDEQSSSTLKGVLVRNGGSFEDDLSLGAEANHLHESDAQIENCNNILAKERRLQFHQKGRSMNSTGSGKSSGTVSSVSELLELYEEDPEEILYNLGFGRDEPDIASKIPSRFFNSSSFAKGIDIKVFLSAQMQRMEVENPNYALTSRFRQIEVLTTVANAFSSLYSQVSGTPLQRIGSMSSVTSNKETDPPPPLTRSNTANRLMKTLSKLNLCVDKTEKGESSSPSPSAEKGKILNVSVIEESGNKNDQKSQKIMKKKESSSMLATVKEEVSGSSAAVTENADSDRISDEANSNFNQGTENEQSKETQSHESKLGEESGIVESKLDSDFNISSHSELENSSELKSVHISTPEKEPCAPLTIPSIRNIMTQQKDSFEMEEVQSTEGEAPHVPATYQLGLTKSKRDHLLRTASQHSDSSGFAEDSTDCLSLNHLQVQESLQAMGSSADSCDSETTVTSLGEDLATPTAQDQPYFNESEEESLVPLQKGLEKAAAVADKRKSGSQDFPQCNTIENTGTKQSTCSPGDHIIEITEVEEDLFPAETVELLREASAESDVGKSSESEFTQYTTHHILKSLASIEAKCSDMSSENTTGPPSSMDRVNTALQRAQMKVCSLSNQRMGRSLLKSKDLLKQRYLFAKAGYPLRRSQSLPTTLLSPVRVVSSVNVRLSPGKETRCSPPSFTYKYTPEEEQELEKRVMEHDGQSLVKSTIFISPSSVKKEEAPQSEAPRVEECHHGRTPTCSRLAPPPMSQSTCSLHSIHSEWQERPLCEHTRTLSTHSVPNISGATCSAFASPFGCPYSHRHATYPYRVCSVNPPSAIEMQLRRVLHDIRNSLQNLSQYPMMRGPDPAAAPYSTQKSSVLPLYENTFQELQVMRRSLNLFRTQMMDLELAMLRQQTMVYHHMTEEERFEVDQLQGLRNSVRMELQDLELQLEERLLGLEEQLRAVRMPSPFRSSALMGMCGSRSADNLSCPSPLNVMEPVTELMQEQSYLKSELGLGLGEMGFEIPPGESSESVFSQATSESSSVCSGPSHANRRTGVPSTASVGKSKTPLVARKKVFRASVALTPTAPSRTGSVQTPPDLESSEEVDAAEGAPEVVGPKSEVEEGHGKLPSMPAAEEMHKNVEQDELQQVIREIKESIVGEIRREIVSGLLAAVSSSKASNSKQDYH
# Chain of UniProt Q9NYL2 (Q9NYL2 whole entry, looked up): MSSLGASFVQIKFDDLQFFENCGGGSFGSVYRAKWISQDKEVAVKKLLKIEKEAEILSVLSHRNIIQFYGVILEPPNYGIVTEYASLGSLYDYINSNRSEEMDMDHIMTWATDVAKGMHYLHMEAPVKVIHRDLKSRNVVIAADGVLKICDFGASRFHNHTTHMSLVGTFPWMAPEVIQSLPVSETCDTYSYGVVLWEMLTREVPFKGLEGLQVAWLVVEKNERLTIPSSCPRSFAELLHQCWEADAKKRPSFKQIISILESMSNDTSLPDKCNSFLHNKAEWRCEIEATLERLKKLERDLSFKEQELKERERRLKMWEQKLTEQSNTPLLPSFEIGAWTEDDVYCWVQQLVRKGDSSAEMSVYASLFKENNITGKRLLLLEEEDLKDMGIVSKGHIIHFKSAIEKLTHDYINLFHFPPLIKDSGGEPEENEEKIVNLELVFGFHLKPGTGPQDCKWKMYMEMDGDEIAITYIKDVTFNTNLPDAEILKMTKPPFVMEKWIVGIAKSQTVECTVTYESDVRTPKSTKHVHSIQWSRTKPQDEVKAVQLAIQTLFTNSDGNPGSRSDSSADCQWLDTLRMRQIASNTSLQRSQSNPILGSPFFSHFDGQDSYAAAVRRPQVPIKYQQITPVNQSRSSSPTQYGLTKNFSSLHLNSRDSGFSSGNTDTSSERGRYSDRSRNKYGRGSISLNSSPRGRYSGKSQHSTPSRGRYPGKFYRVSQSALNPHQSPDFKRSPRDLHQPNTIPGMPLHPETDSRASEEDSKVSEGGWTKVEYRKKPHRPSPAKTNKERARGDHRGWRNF
# Chain of UniProt Q96GX5 (Q96GX5 whole entry, looked up): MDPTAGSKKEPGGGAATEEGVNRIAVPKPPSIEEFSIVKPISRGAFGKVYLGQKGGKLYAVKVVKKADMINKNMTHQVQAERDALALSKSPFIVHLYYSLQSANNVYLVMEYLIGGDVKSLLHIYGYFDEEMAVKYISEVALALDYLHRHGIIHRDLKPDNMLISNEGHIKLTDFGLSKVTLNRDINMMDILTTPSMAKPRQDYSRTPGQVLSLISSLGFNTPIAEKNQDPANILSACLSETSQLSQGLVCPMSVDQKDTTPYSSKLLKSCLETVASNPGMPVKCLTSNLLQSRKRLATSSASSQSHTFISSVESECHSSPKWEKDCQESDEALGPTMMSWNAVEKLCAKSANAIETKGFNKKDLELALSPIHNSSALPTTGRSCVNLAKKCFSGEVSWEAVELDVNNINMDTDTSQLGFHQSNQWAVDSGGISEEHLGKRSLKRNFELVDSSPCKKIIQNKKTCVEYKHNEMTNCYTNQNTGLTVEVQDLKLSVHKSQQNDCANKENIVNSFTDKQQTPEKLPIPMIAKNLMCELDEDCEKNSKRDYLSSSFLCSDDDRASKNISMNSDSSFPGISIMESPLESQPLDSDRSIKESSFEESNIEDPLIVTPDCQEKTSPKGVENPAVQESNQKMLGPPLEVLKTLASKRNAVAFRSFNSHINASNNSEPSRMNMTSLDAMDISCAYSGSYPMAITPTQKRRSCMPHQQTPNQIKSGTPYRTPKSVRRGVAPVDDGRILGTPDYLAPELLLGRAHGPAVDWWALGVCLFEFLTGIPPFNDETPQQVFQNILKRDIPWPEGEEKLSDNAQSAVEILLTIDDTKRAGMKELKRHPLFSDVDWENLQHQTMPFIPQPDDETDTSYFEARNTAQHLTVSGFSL
# Chain of UniProt P51884 (P51884 whole entry, looked up): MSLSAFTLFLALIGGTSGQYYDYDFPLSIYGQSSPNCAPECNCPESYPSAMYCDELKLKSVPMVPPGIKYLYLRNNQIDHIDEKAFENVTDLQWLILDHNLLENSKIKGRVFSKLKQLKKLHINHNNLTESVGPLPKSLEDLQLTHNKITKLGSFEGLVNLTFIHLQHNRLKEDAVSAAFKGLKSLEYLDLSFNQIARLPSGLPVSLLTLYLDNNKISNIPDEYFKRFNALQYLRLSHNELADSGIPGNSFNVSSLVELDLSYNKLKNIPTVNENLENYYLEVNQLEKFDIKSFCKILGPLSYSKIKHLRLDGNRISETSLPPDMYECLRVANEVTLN
# Chain of UniProt Q92604 (Q92604 whole entry, looked up): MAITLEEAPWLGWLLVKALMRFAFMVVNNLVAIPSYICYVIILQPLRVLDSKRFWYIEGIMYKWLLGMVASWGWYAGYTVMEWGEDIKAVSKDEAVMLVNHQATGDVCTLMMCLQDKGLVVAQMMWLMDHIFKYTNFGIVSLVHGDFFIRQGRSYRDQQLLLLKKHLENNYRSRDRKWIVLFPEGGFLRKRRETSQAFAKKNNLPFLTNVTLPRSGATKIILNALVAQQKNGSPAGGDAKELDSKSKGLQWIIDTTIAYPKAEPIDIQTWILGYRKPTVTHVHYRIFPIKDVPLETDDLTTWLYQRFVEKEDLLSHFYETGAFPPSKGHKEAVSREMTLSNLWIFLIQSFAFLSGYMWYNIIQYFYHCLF
# Chain of UniProt O95279 (O95279 whole entry, looked up): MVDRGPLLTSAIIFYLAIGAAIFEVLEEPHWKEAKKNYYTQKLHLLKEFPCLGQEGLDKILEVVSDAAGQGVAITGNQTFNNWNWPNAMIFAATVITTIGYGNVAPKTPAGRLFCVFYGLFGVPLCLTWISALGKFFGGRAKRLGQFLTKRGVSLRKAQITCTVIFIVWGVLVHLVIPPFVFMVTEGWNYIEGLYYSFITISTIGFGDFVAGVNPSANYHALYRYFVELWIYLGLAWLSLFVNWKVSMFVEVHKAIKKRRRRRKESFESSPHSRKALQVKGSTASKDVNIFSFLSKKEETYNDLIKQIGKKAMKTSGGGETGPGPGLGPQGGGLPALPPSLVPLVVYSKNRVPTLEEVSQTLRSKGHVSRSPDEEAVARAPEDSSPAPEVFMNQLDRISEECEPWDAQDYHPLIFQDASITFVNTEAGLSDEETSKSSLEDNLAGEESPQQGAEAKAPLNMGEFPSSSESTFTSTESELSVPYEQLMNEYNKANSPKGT
# Chain of UniProt Q6UB28 (Q6UB28 whole entry, looked up): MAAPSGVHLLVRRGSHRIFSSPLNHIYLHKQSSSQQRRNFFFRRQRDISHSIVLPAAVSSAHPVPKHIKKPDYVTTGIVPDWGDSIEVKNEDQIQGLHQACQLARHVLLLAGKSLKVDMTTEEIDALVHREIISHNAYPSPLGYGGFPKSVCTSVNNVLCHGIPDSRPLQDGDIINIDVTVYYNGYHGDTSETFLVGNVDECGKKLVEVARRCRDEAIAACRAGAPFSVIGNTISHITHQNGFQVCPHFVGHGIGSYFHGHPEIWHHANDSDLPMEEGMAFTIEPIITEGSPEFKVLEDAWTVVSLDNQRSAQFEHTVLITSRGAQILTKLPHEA
# Chain of UniProt Q9Y287 (Q9Y287 whole entry, looked up): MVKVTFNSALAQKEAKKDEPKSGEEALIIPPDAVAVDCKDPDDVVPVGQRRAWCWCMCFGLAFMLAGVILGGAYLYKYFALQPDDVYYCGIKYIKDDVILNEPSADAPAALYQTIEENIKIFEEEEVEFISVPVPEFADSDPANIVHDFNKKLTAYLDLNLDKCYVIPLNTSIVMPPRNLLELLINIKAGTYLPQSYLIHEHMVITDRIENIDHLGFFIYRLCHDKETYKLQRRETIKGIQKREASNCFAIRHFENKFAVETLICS
# Chain of UniProt Q96LU5 (Q96LU5 whole entry, looked up): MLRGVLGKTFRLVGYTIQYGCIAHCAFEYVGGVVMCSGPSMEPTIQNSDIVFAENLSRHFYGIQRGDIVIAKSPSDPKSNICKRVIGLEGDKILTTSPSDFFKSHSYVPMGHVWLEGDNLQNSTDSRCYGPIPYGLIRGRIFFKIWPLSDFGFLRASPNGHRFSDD
Target,log2 fold change [1],log2 fold change (crizotinib),log2 fold change [2],log2 fold change [3],log2 fold change (duvelisib),log2 fold change (tozasertib),log2 fold change [4],log2 fold change (doramapimod),log2 fold change (ispinesib),log2 fold change (bafetinib),log2 fold change (nilotinib),log2 fold change [5],log2 fold change (dasatinib),log2 fold change [6],log2 fold change [7],log2 fold change [8],log2 fold change (tipifarnib),log2 fold change (mubritinib),log2 fold change (gandotinib),log2 fold change [9]
IMMP1L (UniProt Q96LU5),0.024,0.121,0.045,-0.05,0.088,-0.058,0.012,0.015,-0.063,-0.024,-0.044,0.059,0.098,0.03,0.068,0.071,0.02,0.048,,
MAP3K20 isoform 2 (UniProt Q9NYL2),0.038,-0.182,0.082,,,-0.191,,0.096,,,0.098,0.014,,-0.07,,,0.138,-0.134,,
LPIN3 isoform 2 (UniProt Q9BQK8),0.016,,0.125,0.011,0.002,-0.065,0.015,,-0.037,0.006,-0.005,-0.051,-0.128,0.038,0.06,0.002,0.008,0.089,-0.059,0.024
KCNK5 (UniProt O95279),0.087,-0.164,0.339,-0.013,0.213,,0.242,-0.165,,-0.31,,,-0.472,,0.139,,-0.183,0.076,-0.03,0.025
METAP1D (UniProt Q6UB28),-0.009,-0.041,0.147,-0.037,0.03,-0.055,0.01,-0.091,-0.032,-0.089,-0.114,0.036,0.007,0.079,-0.034,-0.071,-0.023,0.028,,
LPGAT1 (UniProt Q92604),-0.01,-0.101,0.073,0.015,-0.02,-0.088,0.16,-0.038,-0.237,-0.086,-0.04,-0.128,0.086,0.048,0.055,-0.082,0.01,0.067,,
LMBRD1 (UniProt Q9NUN5),-0.003,,0.111,-0.14,-0.037,-0.083,-0.031,,-0.61 (active),-0.065,-0.006,-0.062,0.064,0.026,-0.139,0.014,-0.156,0.08,-0.137,0.01
MARK2 (UniProt E9PC69),0.068,-0.323,-0.049,0.15,-0.181,-0.263,0.12,0.119,-0.232,0.116,-0.007,-0.451,-0.158,-0.031,-0.038,-0.088,-0.215,,,
MAPK14 (UniProt Q16539),0.023,-0.062,,0.018,-0.129,-0.066,0.015,,-0.069,1.65 (active),1.68 (active),0.123,1.05 (active),0.071,0.107,0.014,-0.102,0,-0.099,-0.092
MAPK14 isoform 2 (UniProt Q16539),0.087,-0.062,-0.018,-0.013,-0.072,0.031,0.017,,-0.038,1.73 (active),1.67 (active),0.176,1.37 (active),0.037,-0.071,-0.02,-0.049,0,-0.022,-0.038
MFSD11 (UniProt O43934),-0.098,-0.683 (active),-0.223,0.074,0.03,-0.109,-0.063,0.008,,-0.047,-0.038,0.046,-0.004,-0.119,0.17,,-0.047,0.063,0.036,-0.032
ITM2B (UniProt Q9Y287),0.065,-0.193,-0.032,0.038,-0.15,0.033,-0.032,0.043,0.131,-0.112,0.006,-0.062,0.006,0.033,0.035,-0.04,0.006,0.059,,
MASTL (UniProt Q96GX5),-0.058,0.092,0.179,0.046,-0.199,,-0.12,-0.075,0.099,0.143,0.014,0.002,-0.105,0.021,-0.052,0.276,,-0.093,,
KMT2C isoform 3 (UniProt Q8NEZ4),0.013,,0.021,0.022,0.134,0.063,-0.048,,-0.235,-0.209,-0.049,-0.093,0.043,0.001,0.094,-0.215,,0.083,-0.106,-0.041
LUM (UniProt P51884),-0.011,0.352,-0.146,0.217,0.021,-0.182,-0.135,0.168,-0.007,,0.449,0.036,0.002,0.257,0.177,-0.075,0.055,,,
LRFN1 (UniProt Q9P244),0.108,-0.006,-0.15,-0.198,0.038,-0.042,0.009,-0.09,0.102,-0.017,,,-0.129,,0.178,0.011,-0.026,,,
MAML1 (UniProt Q92585),-0.022,0.074,0.053,-0.056,,,,-0.038,-0.006,,,,,,0.087,-0.009,,,,
IKZF1 (UniProt R9R4D9),,0.028,,-0.078,0.042,-0.066,-0.12,0.235,,,,,-0.17,,-0.044,,-0.119,,0.244,-0.164
LOX (UniProt P28300),,,,,,,,,,-0.734 (active),-0.183,0.175,,0.12,,,,-0.017,,
MFAP3 (UniProt P55082),-0.012,,0.045,,0.083,0.009,0.003,,,-0.385,,,-0.083,,,,,,,
ITPRID2 (UniProt P28290),,-0.201,0.229,,,,,-0.056,-0.035,,,,,,,-0.032,-0.056,,,
